Assay [1] in a line: reducers of endogenous Her2 protein level, primary screen, SKBR3 breast tumor cells, AlphaScreen, ATP viability (AID 461;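 active means Her2 level under about 52% in both replicate screens, with viability over 70% of control, limit read from the data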;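 on Her2 level: lower value means less Her2 protein in the cells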;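 on viability: percent of carrier control wells set as 100% viability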). To be noted: 18-24 h, measured here: SKBR3 viability, ATP luminescence, at 10 µM.
Assay [2] concerns the target Receptor tyrosine-protein kinase erbB-2 (Homo sapiens) (UniProt P04626). The description is as above. Particulars: 18-24 h, at 10 µM, stronger effect = lower value.
Assay [3] is described as follows: SK-BR-3 cell growth inhibitors, pilot screen, 24 h, human (AID 572;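 active means viability at or below 10% of carrier control in both of two separate runs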;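 further: compound exposure lasted between 18 and 24 h rather than exactly 24 h; 100% = carrier-treated control wells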). To be noted: SK-BR-3 viability, CellTiter-Glo luminescence, at 10 µM, stronger effect = lower value.
Assay [4] in a line: HUVEC growth inhibition – cell-based, human, primary screen (AID 575;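 active means viability at or below 30% in both replicate assays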;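 further: 100% = median of untreated cell wells with 0.1% DMSO on each plate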). Particulars: HUVEC proliferation, CellTiter-Glo luminescence, 72 h; at 10 µM; stronger effect = lower value.
Assay [5] is described as follows: growth inhibitors of H69AR lung tumor, primary screen, human, duplicate replicates (AID 580;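 active means viability at or under a set limit in both replicates, limit being median viability minus 3 SD, cut at about 48% in these data, passing the limit was not always enough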;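 further: 100% = mean luminescence of untreated wells and 0% = no signal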). Particulars: H69AR lung tumor cells viability, ATP luminescence, 72 h; at 10 µM; stronger effect = lower value.
Assay [6] can be described thus: reversal of MRP1-mediated doxorubicin resistance, pilot screen, H69AR cells, doxorubicin co-treatment (AID 601). Particulars: CellTiter-Glo, 72 h, at 10 µM; for differential viability (reversal): stronger effect = higher value.
The nature of assay [7]: 384-well plate pilot, post-Golgi transport modulator project, inhibition of yeast transport mutant growth (AID 636; in the data active means inhibition above about 31%). Particulars: absorbance 615 nm, about 18 h, stronger effect = higher value.
Assay [8] in a line: growth suppression of yeast trafficking mutant, preliminary HTS, modulators of trafficking downstream of Golgi apparatus project, 1536-format plate, OD 615 nm (AID 637; in the data active means inhibition above about 30%). To be noted: yeast transport mutant growth, absorbance 615 nm, 18 h; stronger effect = higher value.
Assay [9] can be described thus: OD615 S. cerevisiae growth inhibition, permissive medium, pilot counter-assay, permissive growth control for S. cerevisiae lifespan shortening project (AID 705;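 active means growth inhibition above 25% in both replicates, a cutoff set 3 SD above the mean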). Particulars: OD615, 24 h, at 10 µM, stronger effect = higher value.
Assay [10] in a line: Restrictive medium S. cerevisiae growth inhibition, OD615, pilot screen of yeast lifespan reduction project, restrictive growth control (AID 706;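 active means growth inhibition above a set limit, 3 SD over mean compound inhibition, in both replicates, cut at about 43% in these data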;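 further: modified DeaD lifespan yeast strain shifted to restrictive glucose medium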). To be noted: OD615, 48 h, at 10 µM, stronger effect = higher value.
Assay [11] can be described thus: viability gain of MRP-1-high H69AR cells under doxorubicin, pilot screen, MRP-1 activator project, CellTiter-Glo, duplicate (AID 807;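 active means viability increase at or above a cutoff of the median across tested compounds plus 3 SD, cut at about 8.5% in these data, passing the limit was not always enough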;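 further: compound pretreatment 18-22 h then 72 h combined with doxorubicin; 0% = doxorubicin alone and 100% = vehicle without doxorubicin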). To be noted: H69AR viability with doxorubicin, CellTiter-Glo luminescence; at 10 µM; stronger effect = higher value.
Assay [12] is described as follows: growth suppression of beta-catenin knockout HCT116, pilot screen, human colon tumor cells (AID 823;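 active means cell viability at or below a set limit in both duplicate runs, the limit being the all-compound median minus 4 SD, cut at about 23% in these data, passing the limit was not always enough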;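 further: 0% = wells killed by 20 µM Hyamine and 100% = untreated DMSO cell wells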). To be noted: CellTiter-Glo, 60 h, at 10 µM, stronger effect = lower value.
Assay [13] in a line: growth suppression of PTEN-deleted HCT116, pilot screen, cell-based, HCT116 clonal line, CellTiter-Glo (AID 824;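 active means viability at or below 27.92% in each of two runs, the all-compound median minus 4 SD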;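 further: 0% = 20 µM Hyamine control and 100% = vehicle cell control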). Particulars: 60 h, at 10 µM, stronger effect = lower value.
Assay [14] can be described thus: inhibitors of the yeast RAM network, pilot screen, dse1pr::URA3 reporter, 5-FOA selection (AID 869;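 active means inhibition over a set limit, the all-compound mean plus 3 SD, in both replicate runs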;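 further: 0% = DMSO wells with no growth and 100% = 10 µM 1-NA-PP1 with full growth; RAM network block rescues cells from 5-FOA so hits raise OD615 growth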). Particulars: S. cerevisiae dse1pr::URA3 5-FOA growth, OD615, 2 d; at 10 µM; stronger effect = higher value; strain carries analog-sensitive mutant Cbk1 kinase.
Assay [15] is described as follows: RAM signaling pathway blockade in yeast – S. cerevisiae, Pdr1DBD-CYC8 efflux-inhibited sensitized strain, primary screen (AID 1298;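 active means RAM network inhibition above 8.4% in each of two replicates, 3 SD over the compound average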;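 further: 0% = DMSO untreated cells without growth and 100% = 10 µM 1-NA-PP1 full growth; higher means more yeast growth rescued from 5-FOA killing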). To be noted: S. cerevisiae cbk1-as DSE1-URA3 strain, 5-FOA growth OD615, 2 d; at 50 µM; stronger effect = higher value.
[16] abbreviates: H69AR cells + 2 uM doxorubicin, measured here: viability with 2 uM doxorubicin, stronger effect = lower value.
[17] abbreviates: H69AR cells, compound alone cytotoxicity.

Results filed as inconclusive are left out. Active and inactive are the calls of the source.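 How the source made its calls, unless noted: active means viability loss from added drug above about 55%, and viability with drug at most 40%, in both replicates (limit read from the data, passing the limit was not always enough); inconclusive means both conditions met in only one replicate; inactive means neither replicate meets both conditions.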

Receptor tyrosine-protein kinase erbB-2 (Homo sapiens), sequence (P04626 whole entry, looked up): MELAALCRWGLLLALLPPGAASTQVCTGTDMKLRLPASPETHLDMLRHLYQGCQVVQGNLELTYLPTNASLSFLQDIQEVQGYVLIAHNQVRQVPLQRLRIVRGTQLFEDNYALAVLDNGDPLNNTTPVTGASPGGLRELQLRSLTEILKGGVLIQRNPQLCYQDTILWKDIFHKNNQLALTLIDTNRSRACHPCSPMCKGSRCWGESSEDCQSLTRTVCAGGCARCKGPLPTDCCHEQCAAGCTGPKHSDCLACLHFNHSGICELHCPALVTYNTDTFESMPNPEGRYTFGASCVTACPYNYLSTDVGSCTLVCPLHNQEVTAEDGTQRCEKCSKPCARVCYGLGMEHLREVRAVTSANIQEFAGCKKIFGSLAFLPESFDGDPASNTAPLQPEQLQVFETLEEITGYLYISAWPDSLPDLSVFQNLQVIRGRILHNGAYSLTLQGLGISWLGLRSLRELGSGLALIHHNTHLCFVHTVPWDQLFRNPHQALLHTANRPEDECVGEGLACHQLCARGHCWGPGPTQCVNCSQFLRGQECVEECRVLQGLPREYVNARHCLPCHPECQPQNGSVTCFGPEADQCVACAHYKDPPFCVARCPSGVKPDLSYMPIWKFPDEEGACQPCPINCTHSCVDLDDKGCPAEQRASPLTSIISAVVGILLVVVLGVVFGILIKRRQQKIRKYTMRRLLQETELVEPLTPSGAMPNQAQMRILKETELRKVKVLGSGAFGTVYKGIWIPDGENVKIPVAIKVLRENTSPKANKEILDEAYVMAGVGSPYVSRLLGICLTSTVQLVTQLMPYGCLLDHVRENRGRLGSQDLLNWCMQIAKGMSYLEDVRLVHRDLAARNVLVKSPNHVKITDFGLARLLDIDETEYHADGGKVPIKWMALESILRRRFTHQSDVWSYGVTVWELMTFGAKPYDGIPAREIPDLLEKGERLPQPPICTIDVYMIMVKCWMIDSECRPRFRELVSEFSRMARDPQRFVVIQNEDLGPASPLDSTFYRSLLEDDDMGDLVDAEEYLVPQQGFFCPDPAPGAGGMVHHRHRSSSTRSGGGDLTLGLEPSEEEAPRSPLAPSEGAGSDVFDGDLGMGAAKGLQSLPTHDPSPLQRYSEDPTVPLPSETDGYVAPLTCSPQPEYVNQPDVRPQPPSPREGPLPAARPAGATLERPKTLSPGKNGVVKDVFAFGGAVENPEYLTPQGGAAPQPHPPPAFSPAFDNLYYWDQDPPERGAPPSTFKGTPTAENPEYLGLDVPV

For `O=C(NCCN1CCOCC1)c1ccc2c(c1)N(Cc1ccccc1F)C(=O)CS2`, the viability was 94% in assay [1]; 94% (inactive) in assay [3]; 95% (inactive) in assay [4]; 92.6% (inactive) in assay [5]; 100% in [6] (setting [16]); 92.6% in [6] (setting [17]). Further, the viability in assay [12] and in assay [13] was 102% (inactive) in each case. For the same compound, the Her2 level in assay [2] was 100% (inactive). Also, the differential viability (reversal) in [6] (H69AR cells + 2 uM doxorubicin) is -7.79% (inactive). Moreover, the values for the inhibition in assay [7], in [8] and in [14] were -6.4% (inactive), 1.59% (inactive) and 1.9% (inactive), respectively. In addition, the growth inhibition is 7.73% (inactive) in assay [9] and 7.02% (inactive) in assay [10]. Besides, in assay [11], the viability increase is 1.73% (inactive). In [15], the RAM network inhibition was 1.89% (inactive).

Regarding `COC(=O)CSc1nnc(-c2ccncc2)o1`, the viability in assay [1] was 116%; in assay [3] it was 116% (inactive); in assay [4], 105% (inactive); in assay [5] it was 95% (inactive); in assay [6] (setting [16]), 87%; in assay [6] (setting [17]), 95%. Also, the viability in assay [12] was 93.2% (inactive); in [13], 94.2% (inactive). Moreover, in assay [2], the Her2 level is 127% (inactive). Also, the differential viability (reversal) in [6] (H69AR cells + 2 uM doxorubicin) was 7.96% (inactive). Also, the inhibition in assay [7] is -3.25% (inactive); in assay [8] it was -7.33% (inactive); in assay [14], 0.9% (inactive). The growth inhibition was -2.71% (inactive) in [9] and -17.9% (inactive) in assay [10]. The viability increase in assay [11] was -2.71% (inactive). In addition, the RAM network inhibition in assay [15] was 0.67% (inactive).

Consider `N#CCCN1CCN(S(=O)(=O)c2ccc(S(=O)(=O)NC3CCCCC3)cc2)CC1`, for which the viability in assay [1] is 103%; in [3], 103% (inactive); in assay [4] it was 98.9% (inactive); in assay [5] it was 100% (inactive); in assay [6] (setting [16]) it was 87.5%; in [6] (setting [17]), 100%. For the same compound, the viability is 103% (inactive) in assay [12] and 97.8% (inactive) in assay [13]. Besides, the Her2 level in [2] is 105% (inactive). In addition, the differential viability (reversal) in assay [6] (H69AR cells + 2 uM doxorubicin) was 12.5% (inactive). Besides, the inhibition in assay [7] is -2.69% (inactive); in assay [8] it was 3.67% (inactive); in assay [14] it was 1.02% (inactive). The growth inhibition in assay [9] is -1.9% (inactive); in [10] it was -5.03% (inactive). The viability increase in assay [11] was -0.74% (inactive). In [15], the RAM network inhibition was 5.92% (inactive).

As for `CC1(C)Cc2ccccc2C(N)=C1C#N`, the viability in [1] is 93.5%; in [3] it was 93.5% (inactive); in assay [4] it was 87.5% (inactive); in assay [5], 93.7% (inactive); in assay [6] (setting [16]), 83.8%; in assay [6] (setting [17]), 93.7%. Besides, the viability was 89.9% (inactive) in [12] and 91.8% (inactive) in assay [13]. For the same compound, in assay [2], the Her2 level is 111% (inactive). The differential viability (reversal) in assay [6] (H69AR cells + 2 uM doxorubicin) is 9.91% (inactive). Further, the values for the inhibition in assay [7], in assay [8] and in assay [14] were 4.81% (inactive), -3.11% (inactive) and 0.81% (inactive), respectively. Further, the results for the growth inhibition in assay [9] and in assay [10] were 4.29% (inactive) and -0.06% (inactive), respectively. In [11], the viability increase was -0.77% (inactive). For the same compound, in assay [15], the RAM network inhibition is 0.69% (inactive).

In the case of `CN(C1CCCCC1)S(=O)(=O)c1ccc(S(=O)(=O)N2CCN(CCC#N)CC2)cc1`, the viability was 89.5% in [1]; 89.5% (inactive) in assay [3]; 98.5% (inactive) in [4]; 103% (inactive) in assay [5]; 74.8% in [6] (setting [16]); 103% in assay [6] (setting [17]). For the same compound, the figures for the viability in [12] and in [13] were 97.2% (inactive) and 91.5% (inactive), respectively. Moreover, the Her2 level in [2] was 92.5% (inactive). For the same compound, in assay [6] (H69AR cells + 2 uM doxorubicin), the differential viability (reversal) is 27.9% (inactive). Besides, the inhibition in assay [7] is -2.27% (inactive); in [8], 4.26% (inactive); in assay [14] it was 0.805% (inactive). Also, the growth inhibition in [9] was -11.3% (inactive); in [10], -3.55% (inactive). Besides, the viability increase in [11] was -1.47% (inactive). The RAM network inhibition in [15] was 1.41% (inactive).

Take `COc1cc(OC)c2c(c1)OC(c1ccc(OC)c(OC)c1)C(O)C2=O` (stereo not given): the viability in [1] was 90.5%; in assay [3], 90.5% (inactive); in assay [4] it was 112% (inactive); in [5], 90.9% (inactive); in [6] (setting [16]), 78%; in assay [6] (setting [17]) it was 90.9%. Also, the values for the viability in [12] and in assay [13] were 101% (inactive) and 100% (inactive), respectively. The Her2 level in [2] is 79% (inactive). The differential viability (reversal) in assay [6] (H69AR cells + 2 uM doxorubicin) was 12.9% (inactive). In addition, the figures for the inhibition in [7], in assay [8] and in assay [14] were -2.67% (inactive), 0.82% (inactive) and 2.65% (inactive), respectively. Also, the growth inhibition in assay [9] was -13.6% (inactive); in assay [10] it was -14.9% (inactive). Also, the viability increase in assay [11] is -1.91% (inactive). Further, the RAM network inhibition in [15] was 2.25% (inactive).

As for `COc1ccc(NS(=O)(=O)c2coc(C(N)=O)c2)cc1Cl`, the viability is 101% in assay [1]; 101% (inactive) in assay [3]; 119% (inactive) in assay [4]; 99.1% (inactive) in assay [5]; 107% in assay [6] (setting [16]); 99.1% in assay [6] (setting [17]). Also, the results for the viability in assay [12] and in assay [13] were 108% (inactive) and 102% (inactive), respectively. Moreover, the Her2 level in [2] is 110% (inactive). For the same compound, in assay [6] (H69AR cells + 2 uM doxorubicin), the differential viability (reversal) was -8.07% (inactive). The figures for the inhibition in assay [7], in assay [8] and in [14] were 0% (inactive), 11% (inactive) and 1.92% (inactive), respectively. Besides, the growth inhibition in [9] is -21.1% (inactive); in assay [10], -10.9% (inactive). Moreover, the viability increase in assay [11] was -0.71% (inactive). For the same compound, in assay [15], the RAM network inhibition is 1.58% (inactive).

On to `CCOc1cccc(OCCCCn2ccnc2)c1`, for which the viability in assay [1] is 87%; in assay [3], 87% (inactive); in [4] it was 97.3% (inactive); in [5], 85.4% (inactive); in assay [6] (setting [16]) it was 88.8%; in assay [6] (setting [17]) it was 85.4%. Besides, the values for the viability in [12] and in [13] were 49% (inactive) and 62.3% (inactive), respectively. Further, the Her2 level in assay [2] is 75.5% (inactive). In addition, in assay [6] (H69AR cells + 2 uM doxorubicin), the differential viability (reversal) was -3.44% (inactive). In addition, the inhibition in assay [7] is 3.92% (inactive); in assay [8] it was -2.46% (inactive); in assay [14], 2.19% (inactive). Also, the growth inhibition was -3.35% (inactive) in assay [9] and -16.8% (inactive) in [10]. Besides, the viability increase in assay [11] was -0.4% (inactive). For the same compound, in assay [15], the RAM network inhibition was 1.84% (inactive).

In the case of `Cc1c(C)c2ccc(OC3CCCCC3=O)cc2oc1=O` (stereo not given), the viability is 100% in assay [1]; 100% (inactive) in assay [3]; 82.6% (inactive) in assay [4]; 85.8% (inactive) in assay [5]; 75.4% in [6] (setting [16]); 85.8% in assay [6] (setting [17]). The viability is 104% (inactive) in assay [12] and 101% (inactive) in [13]. Further, the Her2 level in assay [2] is 112% (inactive). In addition, the differential viability (reversal) in assay [6] (H69AR cells + 2 uM doxorubicin) was 10.4% (inactive). In addition, the inhibition is -1.92% (inactive) in [7], -2.67% (inactive) in assay [8] and 0.48% (inactive) in assay [14]. Also, the growth inhibition in [9] is -16.6% (inactive); in assay [10], -7.25% (inactive). In addition, in assay [11], the viability increase was 0.57% (inactive). In addition, in [15], the RAM network inhibition was 1.93% (inactive).

On to `Cc1noc(C(=O)Nc2ccc3c(c2)OCO3)c1Cl`, for which the viability in assay [1] is 84.5%; in assay [3], 84.5% (inactive); in assay [4] it was 51.4% (inactive); in assay [5], 96.9% (inactive); in [6] (setting [16]), 97.2%; in [6] (setting [17]), 96.9%. Moreover, the viability was 95.9% (inactive) in [12] and 89.7% (inactive) in [13]. The Her2 level in assay [2] is 75% (inactive). In assay [6] (H69AR cells + 2 uM doxorubicin), the differential viability (reversal) is -0.25% (inactive). Further, the inhibition was -4.13% (inactive) in assay [7], 1.67% (inactive) in assay [8] and 2.92% (inactive) in assay [14]. Also, the growth inhibition in [9] is -0.74% (inactive); in assay [10] it was 6.31% (inactive). Besides, the viability increase in [11] was -3.47% (inactive). In [15], the RAM network inhibition was 5.2% (inactive).

For the origin of these results see PubChem BioAssay.
